Columns and labels:
Test in all cases: log2 ratio of Biotin-Ahx-Ub-VS probe labelling (fragment/DMSO); higher = less target engagement (more negative = stronger competition), active = hit call of the paper (q ≤ 0.05, log2 ratio ≤ -1)
Settings in all cases: compound concentration: 200 uM; treatment time: 3 h
USP19 = target: T1, USP19 (UniProt O94966)
T1 sequence (whole entry): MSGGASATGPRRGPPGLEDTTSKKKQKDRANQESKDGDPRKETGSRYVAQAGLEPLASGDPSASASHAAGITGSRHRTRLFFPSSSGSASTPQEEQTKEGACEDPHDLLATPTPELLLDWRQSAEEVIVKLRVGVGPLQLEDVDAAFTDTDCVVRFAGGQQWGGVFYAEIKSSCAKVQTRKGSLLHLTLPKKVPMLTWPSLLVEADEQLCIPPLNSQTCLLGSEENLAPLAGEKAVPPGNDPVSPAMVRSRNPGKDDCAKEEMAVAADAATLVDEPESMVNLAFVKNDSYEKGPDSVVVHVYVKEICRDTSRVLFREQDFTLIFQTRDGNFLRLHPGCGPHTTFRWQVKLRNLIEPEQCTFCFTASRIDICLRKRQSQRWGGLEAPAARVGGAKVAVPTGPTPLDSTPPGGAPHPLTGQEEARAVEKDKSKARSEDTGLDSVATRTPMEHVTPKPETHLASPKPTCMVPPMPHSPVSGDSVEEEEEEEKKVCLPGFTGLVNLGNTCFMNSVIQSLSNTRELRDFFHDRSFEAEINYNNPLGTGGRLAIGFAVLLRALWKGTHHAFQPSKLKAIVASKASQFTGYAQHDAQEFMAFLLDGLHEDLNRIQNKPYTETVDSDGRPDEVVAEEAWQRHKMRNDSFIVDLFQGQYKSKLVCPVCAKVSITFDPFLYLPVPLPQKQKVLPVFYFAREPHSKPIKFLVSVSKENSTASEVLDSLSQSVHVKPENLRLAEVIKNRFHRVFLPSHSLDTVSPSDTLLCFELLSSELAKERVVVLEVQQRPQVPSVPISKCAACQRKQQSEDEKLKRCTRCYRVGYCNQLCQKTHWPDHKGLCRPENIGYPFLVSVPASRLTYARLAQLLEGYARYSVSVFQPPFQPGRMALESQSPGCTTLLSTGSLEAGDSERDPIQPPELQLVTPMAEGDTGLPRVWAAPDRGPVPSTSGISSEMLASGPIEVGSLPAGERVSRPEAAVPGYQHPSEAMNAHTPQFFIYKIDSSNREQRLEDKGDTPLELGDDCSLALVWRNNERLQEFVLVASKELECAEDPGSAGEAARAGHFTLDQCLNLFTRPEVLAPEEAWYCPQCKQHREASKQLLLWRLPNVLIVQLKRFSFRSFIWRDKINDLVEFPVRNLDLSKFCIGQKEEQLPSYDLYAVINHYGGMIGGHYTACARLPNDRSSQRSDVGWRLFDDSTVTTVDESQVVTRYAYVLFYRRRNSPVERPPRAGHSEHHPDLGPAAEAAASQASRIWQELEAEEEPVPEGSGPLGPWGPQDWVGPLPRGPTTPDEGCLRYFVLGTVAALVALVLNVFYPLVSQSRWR
In short: (§1)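 HEK293T lysate in Tris/CHAPS/IGEPAL buffer with protease inhibitors (495 µg per sample) was given fragment at 200 µM or vehicle for 3 h, in triplicate. It then received Biotin-Ahx-Ub-VS at 0.5 µM final for 1 h. Labelled DUBs were NeutrAvidin-enriched, digested with LysC and trypsin, and run by diaPASEF LC-MS/MS. Values are average log2 fragment/vehicle ratios by unpaired t-test on global-median-normalised Spectronaut quantities of proteins with ≥2 unique peptides.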

USP22 = target: T2, USP22 (UniProt Q9UPT9)
T2 sequence (whole entry): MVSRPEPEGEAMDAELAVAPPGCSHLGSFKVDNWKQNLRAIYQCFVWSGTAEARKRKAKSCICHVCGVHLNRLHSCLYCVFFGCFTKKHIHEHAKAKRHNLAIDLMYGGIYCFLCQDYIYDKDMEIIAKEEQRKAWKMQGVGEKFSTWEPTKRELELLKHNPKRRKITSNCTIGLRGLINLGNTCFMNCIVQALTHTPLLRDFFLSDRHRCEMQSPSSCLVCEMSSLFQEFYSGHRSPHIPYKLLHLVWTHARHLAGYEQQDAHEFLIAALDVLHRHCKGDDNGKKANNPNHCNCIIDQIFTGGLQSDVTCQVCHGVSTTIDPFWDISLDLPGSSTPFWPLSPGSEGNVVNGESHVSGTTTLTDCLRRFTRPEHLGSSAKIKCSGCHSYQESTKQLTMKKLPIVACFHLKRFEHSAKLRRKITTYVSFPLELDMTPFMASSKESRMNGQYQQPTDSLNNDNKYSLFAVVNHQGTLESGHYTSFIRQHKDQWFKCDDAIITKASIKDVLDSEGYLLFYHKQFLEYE
In short: as §1

USP24 = USP24 (UniProt Q9UPU5)
Chain of USP24 (Q9UPU5 whole entry): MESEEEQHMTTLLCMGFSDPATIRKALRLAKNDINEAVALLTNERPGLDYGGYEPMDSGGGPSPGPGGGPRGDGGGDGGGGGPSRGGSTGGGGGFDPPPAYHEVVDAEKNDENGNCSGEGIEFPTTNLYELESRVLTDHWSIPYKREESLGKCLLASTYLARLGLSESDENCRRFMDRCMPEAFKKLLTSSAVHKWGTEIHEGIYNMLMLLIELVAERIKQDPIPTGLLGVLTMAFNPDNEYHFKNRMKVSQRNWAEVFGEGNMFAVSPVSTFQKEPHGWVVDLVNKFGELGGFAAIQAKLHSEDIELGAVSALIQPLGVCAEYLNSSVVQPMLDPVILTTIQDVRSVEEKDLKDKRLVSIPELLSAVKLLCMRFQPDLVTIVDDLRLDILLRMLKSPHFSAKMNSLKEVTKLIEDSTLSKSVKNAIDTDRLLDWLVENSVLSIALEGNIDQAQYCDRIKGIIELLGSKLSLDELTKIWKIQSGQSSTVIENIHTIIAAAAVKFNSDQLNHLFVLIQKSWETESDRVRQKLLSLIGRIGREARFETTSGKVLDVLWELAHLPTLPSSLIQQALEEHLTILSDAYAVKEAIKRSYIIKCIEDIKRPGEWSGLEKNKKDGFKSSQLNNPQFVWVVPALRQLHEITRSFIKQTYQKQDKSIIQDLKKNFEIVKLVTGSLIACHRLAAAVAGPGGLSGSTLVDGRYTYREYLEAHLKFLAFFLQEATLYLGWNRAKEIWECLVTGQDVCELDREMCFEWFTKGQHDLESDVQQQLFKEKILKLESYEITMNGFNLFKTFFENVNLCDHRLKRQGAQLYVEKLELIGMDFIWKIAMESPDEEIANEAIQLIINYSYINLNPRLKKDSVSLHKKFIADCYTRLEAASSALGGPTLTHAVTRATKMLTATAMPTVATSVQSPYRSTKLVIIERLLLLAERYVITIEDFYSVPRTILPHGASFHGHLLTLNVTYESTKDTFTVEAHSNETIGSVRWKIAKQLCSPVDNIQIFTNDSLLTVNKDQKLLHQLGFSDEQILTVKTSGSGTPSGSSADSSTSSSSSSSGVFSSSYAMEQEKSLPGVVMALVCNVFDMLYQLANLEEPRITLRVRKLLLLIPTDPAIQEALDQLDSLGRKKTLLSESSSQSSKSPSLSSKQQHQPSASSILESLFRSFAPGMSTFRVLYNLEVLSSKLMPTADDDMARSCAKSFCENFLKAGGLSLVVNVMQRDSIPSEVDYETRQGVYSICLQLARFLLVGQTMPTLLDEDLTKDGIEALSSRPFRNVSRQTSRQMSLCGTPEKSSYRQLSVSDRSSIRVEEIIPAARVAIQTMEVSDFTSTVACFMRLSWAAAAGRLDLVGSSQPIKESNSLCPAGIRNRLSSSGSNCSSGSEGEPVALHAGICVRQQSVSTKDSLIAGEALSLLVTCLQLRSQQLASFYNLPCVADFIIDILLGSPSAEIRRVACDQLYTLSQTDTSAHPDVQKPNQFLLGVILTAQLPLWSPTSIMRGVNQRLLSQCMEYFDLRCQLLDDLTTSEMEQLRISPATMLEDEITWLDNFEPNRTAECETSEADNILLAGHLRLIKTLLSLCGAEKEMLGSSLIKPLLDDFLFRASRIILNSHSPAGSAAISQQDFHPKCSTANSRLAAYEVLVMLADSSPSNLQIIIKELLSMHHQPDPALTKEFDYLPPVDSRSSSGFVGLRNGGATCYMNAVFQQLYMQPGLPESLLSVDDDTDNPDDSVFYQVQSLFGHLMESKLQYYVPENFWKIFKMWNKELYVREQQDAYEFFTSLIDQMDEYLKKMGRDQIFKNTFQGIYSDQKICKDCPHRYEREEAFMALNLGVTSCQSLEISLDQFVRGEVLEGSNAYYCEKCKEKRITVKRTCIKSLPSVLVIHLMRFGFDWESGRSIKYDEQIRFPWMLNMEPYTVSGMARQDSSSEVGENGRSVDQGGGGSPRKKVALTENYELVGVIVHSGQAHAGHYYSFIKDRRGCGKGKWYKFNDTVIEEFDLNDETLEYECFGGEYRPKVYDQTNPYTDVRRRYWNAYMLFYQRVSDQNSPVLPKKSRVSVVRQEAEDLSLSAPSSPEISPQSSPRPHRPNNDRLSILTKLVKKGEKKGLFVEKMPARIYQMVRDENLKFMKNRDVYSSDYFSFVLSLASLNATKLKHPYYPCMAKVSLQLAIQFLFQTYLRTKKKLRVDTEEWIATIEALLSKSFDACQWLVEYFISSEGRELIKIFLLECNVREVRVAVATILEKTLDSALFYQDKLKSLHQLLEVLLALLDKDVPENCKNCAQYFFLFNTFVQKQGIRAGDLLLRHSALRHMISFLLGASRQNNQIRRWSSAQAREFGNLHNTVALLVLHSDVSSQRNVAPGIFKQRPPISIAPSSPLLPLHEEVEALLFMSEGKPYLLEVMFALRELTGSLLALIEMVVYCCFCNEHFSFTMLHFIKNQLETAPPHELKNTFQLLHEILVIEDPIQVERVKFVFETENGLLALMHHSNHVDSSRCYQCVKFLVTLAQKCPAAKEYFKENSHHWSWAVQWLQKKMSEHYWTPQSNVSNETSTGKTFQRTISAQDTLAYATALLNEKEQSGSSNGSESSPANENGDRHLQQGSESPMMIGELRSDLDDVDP
In short: as §1

USP25 = target: T3, USP25 (UniProt Q9UHP3)
T3 sequence (whole entry): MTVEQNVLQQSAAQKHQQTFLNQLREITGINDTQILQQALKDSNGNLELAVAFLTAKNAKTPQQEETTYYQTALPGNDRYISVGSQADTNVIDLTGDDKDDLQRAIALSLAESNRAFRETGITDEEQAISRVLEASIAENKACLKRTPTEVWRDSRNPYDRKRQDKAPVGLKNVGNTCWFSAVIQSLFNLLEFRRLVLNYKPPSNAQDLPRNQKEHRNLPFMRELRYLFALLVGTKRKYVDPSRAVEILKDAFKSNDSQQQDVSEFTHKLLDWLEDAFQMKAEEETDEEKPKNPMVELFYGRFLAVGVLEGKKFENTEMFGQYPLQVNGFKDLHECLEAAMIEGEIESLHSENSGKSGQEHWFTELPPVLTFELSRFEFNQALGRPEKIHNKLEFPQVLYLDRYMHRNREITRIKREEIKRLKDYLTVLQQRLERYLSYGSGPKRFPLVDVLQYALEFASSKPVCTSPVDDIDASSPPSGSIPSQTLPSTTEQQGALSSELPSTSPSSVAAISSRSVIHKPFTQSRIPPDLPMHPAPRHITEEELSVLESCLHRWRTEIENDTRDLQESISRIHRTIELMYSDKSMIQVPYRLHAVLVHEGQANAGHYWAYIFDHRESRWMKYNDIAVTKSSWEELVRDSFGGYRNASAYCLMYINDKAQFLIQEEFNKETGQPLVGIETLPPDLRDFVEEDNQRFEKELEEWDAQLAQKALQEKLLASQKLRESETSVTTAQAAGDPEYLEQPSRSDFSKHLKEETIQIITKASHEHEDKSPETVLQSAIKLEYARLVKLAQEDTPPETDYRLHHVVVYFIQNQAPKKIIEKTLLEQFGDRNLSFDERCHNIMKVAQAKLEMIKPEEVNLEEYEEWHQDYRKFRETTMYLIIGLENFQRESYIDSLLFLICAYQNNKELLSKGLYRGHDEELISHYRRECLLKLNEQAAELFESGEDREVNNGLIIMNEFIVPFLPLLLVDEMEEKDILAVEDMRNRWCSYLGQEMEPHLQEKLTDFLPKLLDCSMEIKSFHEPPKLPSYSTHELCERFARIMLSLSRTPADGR
In short: as §1

USP28 = target: T4, USP28 (UniProt Q96RU2)
T4 sequence (whole entry): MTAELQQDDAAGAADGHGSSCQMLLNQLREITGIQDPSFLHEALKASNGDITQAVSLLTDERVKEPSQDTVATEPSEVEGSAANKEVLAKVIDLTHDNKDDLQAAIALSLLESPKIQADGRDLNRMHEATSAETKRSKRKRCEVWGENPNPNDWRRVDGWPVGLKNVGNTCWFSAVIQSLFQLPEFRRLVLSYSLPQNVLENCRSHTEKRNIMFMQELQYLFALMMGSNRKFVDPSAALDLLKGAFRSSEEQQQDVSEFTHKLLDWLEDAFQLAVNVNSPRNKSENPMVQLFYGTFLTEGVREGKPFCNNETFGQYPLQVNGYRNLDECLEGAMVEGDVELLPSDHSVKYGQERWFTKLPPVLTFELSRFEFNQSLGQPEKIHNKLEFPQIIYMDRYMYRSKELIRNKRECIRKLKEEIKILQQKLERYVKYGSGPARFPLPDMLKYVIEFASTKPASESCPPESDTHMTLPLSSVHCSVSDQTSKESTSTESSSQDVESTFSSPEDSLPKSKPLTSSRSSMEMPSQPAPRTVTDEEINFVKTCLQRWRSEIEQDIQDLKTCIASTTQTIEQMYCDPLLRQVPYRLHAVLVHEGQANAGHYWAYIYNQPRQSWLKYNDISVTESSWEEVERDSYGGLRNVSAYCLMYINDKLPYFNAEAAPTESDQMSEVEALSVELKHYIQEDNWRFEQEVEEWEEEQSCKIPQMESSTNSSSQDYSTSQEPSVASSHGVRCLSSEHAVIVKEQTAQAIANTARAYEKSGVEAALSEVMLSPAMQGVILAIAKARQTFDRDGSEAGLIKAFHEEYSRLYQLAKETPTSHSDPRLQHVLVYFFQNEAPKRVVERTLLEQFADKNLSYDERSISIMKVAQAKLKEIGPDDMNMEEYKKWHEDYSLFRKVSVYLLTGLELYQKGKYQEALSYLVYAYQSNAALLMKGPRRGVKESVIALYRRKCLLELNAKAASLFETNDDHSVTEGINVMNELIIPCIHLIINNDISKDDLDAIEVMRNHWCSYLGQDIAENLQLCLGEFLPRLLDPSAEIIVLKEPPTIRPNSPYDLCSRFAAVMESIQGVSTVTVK
In short: as §1

Measured: log2 ratio of Biotin-Ahx-Ub-VS probe labelling

CNC(=O)C1CCN(C(=O)CCl)CC1
inactive: USP19 -0.122 | USP22 0.206 | USP24 -0.198 | USP25 -0.123 | USP28 -0.243
